Assay results: PubChem BioAssay AID1159580 (chemical genetic matrix, 2015)
In all, about 5,500 compounds went through this assay and about 2,000 (36%) were called active. Roughly 18% stayed inconclusive and do not appear here. No stated cut-off is given here; in the data, active means normalized growth mostly below about 0.91 (no sharp cut-off); inconclusive means no clear call, values can overlap the other calls; inactive means mostly above about 0.92. The list shows a part of the results.

Test: chemical genetic growth profiling, strain panel (AID 1159580);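 further: tested at 20 µM; growth read once vehicle control cultures reached saturation at 30 °C; 1 = growth at the plate median or of vehicle wells; lower values mean less growth of the strain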
Conditions: growth OD

Measured: normalized growth

COc1cc(O)c(C(=O)c2ccccc2)c(OC)c1
inactive: S. cerevisiae deletion strains, locus YAL013W, strain DEP1, active compounds read low 0.982 | S. cerevisiae deletion strains, locus YBR021W, strain FUR4, active compounds read low 0.898 | S. cerevisiae deletion strains, locus YBR229C, strain ROT2, active compounds read low 0.985 | S. cerevisiae deletion strains, locus YCL029C, strain bik1, active compounds read low 0.996 | S. cerevisiae deletion strains, locus YDL035C, strain GPR1, active compounds read low 0.972 | S. cerevisiae deletion strains, locus YDL074C, strain BRE1, active compounds read low 0.922 | S. cerevisiae deletion strains, locus YDL101C, strain DUN1, active compounds read low 0.986 | S. cerevisiae deletion strains, locus YDL134C, strain PPH21, active compounds read low 0.984 | S. cerevisiae deletion strains, locus YDL185W, strain tfp1, active compounds read low 0.989 | S. cerevisiae deletion strains, locus YDL192W, strain arf1, active compounds read low 0.982 | S. cerevisiae deletion strains, locus YDR101C, strain arx1, active compounds read low 0.961 | S. cerevisiae deletion strains, locus YDR150W, strain NUM1, active compounds read low 0.994 | S. cerevisiae deletion strains, locus YDR162C, strain NBP2, active compounds read low 0.907 | S. cerevisiae deletion strains, locus YDR318W, strain mcm21, active compounds read low 0.956 | S. cerevisiae deletion strains, locus YDR388W, active compounds read low 0.978 | S. cerevisiae deletion strains, locus YDR502C, strain sam2, active compounds read low 0.937 | S. cerevisiae deletion strains, locus YEL061C, strain CIN8, active compounds read low 0.984 | S. cerevisiae deletion strains, locus YER110C, active compounds read low 0.994 | S. cerevisiae deletion strains, locus YER155C, strain BEM2, active compounds read low 0.989 | S. cerevisiae deletion strains, locus YER167W, strain BCK2, active compounds read low 0.954 | S. cerevisiae deletion strains, locus YGL078C, strain dbp3, active compounds read low 0.99 | S. cerevisiae deletion strains, locus YGL086W, strain mad1, active compounds read low 0.983 | S. cerevisiae deletion strains, locus YGL248W, strain PDE1, active compounds read low 0.983 | S. cerevisiae deletion strains, locus YGR078C, strain PAC10, active compounds read low 0.927 | S. cerevisiae deletion strains, locus YGR135W, strain pre9, active compounds read low 0.92 | S. cerevisiae deletion strains, locus YGR229C, strain SMI1, active compounds read low 0.885 | S. cerevisiae deletion strains, locus YGR252W, strain gcn5, active compounds read low 0.914 | S. cerevisiae deletion strains, locus YHR030C, strain SLT2, active compounds read low 0.945 | S. cerevisiae deletion strains, locus YHR079C, strain IRE1 (second series), active compounds read low 0.966 | S. cerevisiae deletion strains, locus YHR094C, strain hxt1, active compounds read low 0.986 | S. cerevisiae deletion strains, locus YHR129C, strain ARP1, active compounds read low 0.972 | S. cerevisiae deletion strains, locus YHR200W, strain rpn10, active compounds read low 0.985 | S. cerevisiae deletion strains, locus YIL066C, strain RNR3, active compounds read low 0.938 | S. cerevisiae deletion strains, locus YIL073C, strain SPO22, active compounds read low 1 | S. cerevisiae deletion strains, locus YIL125W, strain kgd1, active compounds read low 0.981 | S. cerevisiae deletion strains, locus YIR030C, strain dcg1, active compounds read low 0.979 | S. cerevisiae deletion strains, locus YJL095W, strain BCK1, active compounds read low 0.806 | S. cerevisiae deletion strains, locus YJL134W, strain LCB3, active compounds read low 0.986 | S. cerevisiae deletion strains, locus YJL168C, strain set2, active compounds read low 0.99 | S. cerevisiae deletion strains, locus YJL187C, strain SWE1 (second series), active compounds read low 0.964 | S. cerevisiae deletion strains, locus YJR043C, strain POL32, active compounds read low 0.981 | S. cerevisiae deletion strains, locus YJR075W, strain HOC1, active compounds read low 0.935 | S. cerevisiae deletion strains, locus YKL009W, strain mrt4, active compounds read low 0.99 | S. cerevisiae deletion strains, locus YKL068W, active compounds read low 0.986 | S. cerevisiae deletion strains, locus YKL085W, strain MDH1 (second series), active compounds read low 0.987 | S. cerevisiae deletion strains, locus YKL085W, strain MDH1, active compounds read low 0.987 | S. cerevisiae deletion strains, locus YKL190W, strain CNB1, active compounds read low 0.991 | S. cerevisiae deletion strains, locus YKR001C, strain vps1, active compounds read low 0.936 | S. cerevisiae deletion strains, locus YLR039C, strain RIC1, active compounds read low 0.827 | S. cerevisiae deletion strains, locus YLR058C, strain SHM2, active compounds read low 0.984 | S. cerevisiae deletion strains, locus YLR102C, strain apc9, active compounds read low 0.98 | S. cerevisiae deletion strains, locus YLR262C, strain YPT6, active compounds read low 0.817 | S. cerevisiae deletion strains, locus YLR268W, strain sec22, active compounds read low 0.904 | S. cerevisiae deletion strains, locus YLR330W, strain CHS5, active compounds read low 0.984 | S. cerevisiae deletion strains, locus YLR342W, strain FKS1 (second series), active compounds read low 0.88 | S. cerevisiae deletion strains, locus YLR371W, strain rom2, active compounds read low 0.991 | S. cerevisiae deletion strains, locus YML016C, strain PPZ1, active compounds read low 0.981 | S. cerevisiae deletion strains, locus YML032C, strain rad52, active compounds read low 0.994 | S. cerevisiae deletion strains, locus YML124C, strain tub3, active compounds read low 0.983 | S. cerevisiae deletion strains, locus YMR078C, strain ctf18, active compounds read low 0.98 | S. cerevisiae deletion strains, locus YMR223W, strain ubp8, active compounds read low 0.966 | S. cerevisiae deletion strains, locus YMR263W, strain SAP30, active compounds read low 0.962 | S. cerevisiae deletion strains, locus YMR307W, strain GAS1, active compounds read low 0.647 | S. cerevisiae deletion strains, locus YNL067W, strain RPL9B, active compounds read low 0.953 | S. cerevisiae deletion strains, locus YNL128W, strain TEP1, active compounds read low 0.991 | S. cerevisiae deletion strains, locus YNL153C, strain GIM3, active compounds read low 0.961 | S. cerevisiae deletion strains, locus YNL233W, strain BNI4, active compounds read low 0.904 | S. cerevisiae deletion strains, locus YNL250W, strain rad50, active compounds read low 1 | S. cerevisiae deletion strains, locus YNL271C, strain bni1, active compounds read low 0.982 | S. cerevisiae deletion strains, locus YNL298W, strain CLA4, active compounds read low 0.987 | S. cerevisiae deletion strains, locus YNL322C, strain KRE1, active compounds read low 0.99 | S. cerevisiae deletion strains, locus YNR052C, strain pop2, active compounds read low 1.01 | S. cerevisiae deletion strains, locus YOL006C, strain TOP1, active compounds read low 0.824 | S. cerevisiae deletion strains, locus YOL012C, strain htz1 0.9 | S. cerevisiae deletion strains, locus YOL147C, strain pex11, active compounds read low 0.965 | S. cerevisiae deletion strains, locus YOR061W, strain CKA2, active compounds read low 0.989 | S. cerevisiae deletion strains, locus YOR069W, strain VPS5, active compounds read low 0.987 | S. cerevisiae deletion strains, locus YOR136W, strain idh2, active compounds read low 1.01 | S. cerevisiae deletion strains, locus YOR144C, strain elg1, active compounds read low 0.983 | S. cerevisiae deletion strains, locus YOR184W, strain ser1, active compounds read low 0.931 | S. cerevisiae deletion strains, locus YOR316C, strain cot1, active compounds read low 0.981 | S. cerevisiae deletion strains, locus YPL055C, strain LGE1, active compounds read low 0.927 | S. cerevisiae deletion strains, locus YPL241C, strain CIN2, active compounds read low 0.986 | S. cerevisiae deletion strains, locus YPR119W, strain clb2, active compounds read low 0.98 | S. cerevisiae deletion strains, locus YPR141C, strain kar3, active compounds read low 0.99 | S. cerevisiae deletion strains, locus YPR163C, strain tif3, active compounds read low 0.928 | S. cerevisiae deletion strains, locus YPR167C, strain met16, active compounds read low 0.978 | S. cerevisiae deletion strains, strain wtn01, active compounds read low 0.929 | S. cerevisiae strains, strain wild type, active compounds read low 0.983
active: S. cerevisiae deletion strains, locus YLR418C, strain cdc73, active compounds read low 0.813 | S. cerevisiae deletion strains, locus YNL307C, strain MCK1, active compounds read low 0.73
